The list is not random: actives were taken first. Their share in the collection is about 3.8%.
TIM10 inh: growth inhibitors of isogenic TIM10 control yeast, primary screen, counter-screen for tim10-1 yeast inhibitor project, luminescence, uHTS | S. cerevisiae TIM10 strain growth, BacTiter-Glo luminescence, 24 h | inhibition, % at 10 µM | 330,000 compounds, 1.4% hits | AID 463195, 2010;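 active = inhibition of 40% or more at the single tested concentration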;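 note: wild-type TIM10 isogenic control strain grown at permissive 25 °C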
tim23-1 inh: growth inhibitors of tim23-1 mutant yeast, primary screen, luminescence, uHTS | S. cerevisiae tim23-1 growth, BacTiter-Glo luminescence, 24 h | inhibition, % at 20 µM | 330,000 compounds, 1.3% hits;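 active = growth inhibition of the mutant yeast at or above 50%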;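 note: temperature-sensitive mutant grown at 25 °C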
Yeast superoxide: reduction of superoxide in aged yeast, primary screen, HTS. S. cerevisiae aged cells, superoxide DHE fluorescence; active compounds read low. superoxide response (% of plate mean), % at 10 µM. 330,000 compounds, 0.18% hits. AID 2690, 2010;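 active = superoxide response under a set limit, about three screen SD below normal, cut at about 65% in these data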;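 note: yeast aged for seven days with compound at 30 °C before DHE staining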
NALP3 yeast inh: NALP3 inflammasome inhibitors in reconstituted yeast, primary screen, luminescence, uHTS. 330,000 compounds, 0.39% hits. inhibition, % at 10 µM. Yeast reconstituted NLRP3/ASC/caspase-1, beta-gal luminescence, 24 h;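 active = inhibition of 50% or more; inactive = inhibition below 50%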
tim10-1 inh: growth inhibitors of tim10-1 mutant yeast, primary screen, luminescence, uHTS; S. cerevisiae tim10-1 ts strain growth, BacTiter-Glo, 24 h; inhibition, % at 20 µM; 330,000 compounds, 2.2% hits; AID 463190, 2010;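 active = inhibition of at least 40%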;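 note: mutant grown at 25 °C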
tim10-1 conf: growth inhibitors of tim10-1 mutant yeast, confirmation, single concentration, luminescence, S. cerevisiae. 7,400 compounds, 56% hits. inhibition, % at 20 µM. S. cerevisiae tim10-1 ts strain growth, BacTiter-Glo, 24 h. shares compounds with tim10-1 inh;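 active = inhibition of yeast growth at or above a set limit in either of two repeat tests at 20 µM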;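 note: tim10-1 mutant grown at permissive 25 °C to find synthetic lethal compounds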
Of the large screens only hits and unclear results are named; the others gave an inactive call (follow-up assays come after a bar, where shown).

CC(=O)c1ccc(NC(=S)NC(C)c2ccc(Cl)cc2Cl)cc1 (stereo unspecified)	tim10-1 inh 56 | tim10-1 conf 33
Cc1ccc(NC(=O)c2ccc(-n3cncn3)c([N+](=O)[O-])c2)cc1F	none
CCc1nnc(NC(=O)Cc2ccc(Br)cc2)s1	none
Nc1cc(-c2ccc(Br)cc2)nc2cc(-c3ccccc3)nn12	none
Cc1cccc(C(=O)Nc2ccccc2C(=O)OCC(=O)Nc2ccc(C#N)cc2)c1	tim10-1 inh 43 | tim10-1 conf inactive
Cc1ccc(Cl)cc1NC(=O)c1ccccc1OCC(=O)Nc1ccc(Cl)cc1	tim10-1 inh 48 | tim10-1 conf inactive
Cc1ccc(-c2cc(C(F)F)nc(N3CCOCC3)n2)cc1	none
CC1CCCC(n2c(=S)[nH]c3ccccc3c2=O)C1C (stereo unspecified)	tim10-1 inh 41.8 | tim10-1 conf inactive
CC(=O)C1=C(C)OC(N)=C(C#N)C1c1cc2cccc(C)c2nc1Cl (stereo unspecified)	tim10-1 inh 46 | tim10-1 conf inactive
O=C(NC1CCCCCC1)C1c2ccccc2C(=O)N1Cc1cccnc1 (stereo unspecified)	none
C/C(=N\NC(=O)CNC(=O)c1ccccc1F)c1ccco1	none
Cc1cc(OC(F)F)ccc1NC(=S)NCCc1ccccc1	tim10-1 inh 47.7 | tim10-1 conf inactive
CC1CCN(C(=O)c2ccc3c(Cl)c4c(nc3c2)CCCC4)CC1	tim10-1 inh 47.4 | tim10-1 conf 40.0
CCOc1cccc2cc(-c3nnc(NCc4ccco4)s3)c(=O)oc12	tim10-1 inh 40.4 | tim10-1 conf inactive
COc1ccc(C(=O)NCCS(=O)(=O)N(C)Cc2ccccc2)cc1	none
O=C(COc1ccccc1)Nc1ccc(S(=O)(=O)N2CCCC2)cc1	tim10-1 inh 41.0 | tim10-1 conf inactive
O=C(Nc1cccc2ccccc12)N1CCN(c2ccccc2)CC1	none
CN(C)c1c(-c2ccccc2)cc(-c2ccccc2)[nH]c1=O	none (no result: Yeast superoxide)
Cc1nn(-c2ccc(F)cc2)c(Cl)c1/C=C1\C(=O)Nc2ccccc21	tim10-1 inh 54 | tim10-1 conf 41
COc1ccc(C(=O)CC(=O)C(=O)Nc2c(C)cccc2C)cc1	none
O=C1c2ccccc2S(=O)(=O)N1CC(O)Cn1ccc2ccccc21 (stereo unspecified)	tim10-1 inh 42 | tim10-1 conf inactive
CC(=O)Nc1ccc(S(=O)(=O)N2CCC(c3nc4ccc(C)cc4[nH]3)CC2)cc1	none
COc1ccc(C2CC(=O)Oc3cc(O)cc(O)c32)cc1 (stereo unspecified)	none
Cc1cc(NC(=O)CSc2nc3c(cnn3-c3cccc(Cl)c3)c(=O)[nH]2)no1	none
CCOc1ccc(CN(C(=O)c2ccccn2)c2ccc(OC)c(Cl)c2)cc1	none
Cc1cc(C)nc(NC(=S)Nc2cccc(F)c2)c1	tim10-1 inh 40 | tim10-1 conf inactive
O=C(Nc1ccccc1)c1cccnc1NCCc1ccccc1	tim10-1 inh 40 | tim10-1 conf 32
CC1=NN(c2ccccc2)C(=O)/C1=C\C=C1/N(C)c2ccccc2C1(C)C	tim10-1 inh 42.1 | tim10-1 conf inactive
O=C(Oc1cccc(-n2cnnn2)c1)c1ccccc1Cl	none
O=C(CN1C(=O)c2ccccc2C1=O)Nc1ccccc1N1CCOCC1	none
CN(CC(=O)Nc1ccc(F)cc1)C(=O)Cn1nnc(-c2ccccc2)n1	none
CC1CCc2nc(/C(C#N)=C/c3cccnc3)sc2C1 (stereo unspecified)	tim10-1 inh 42 | tim10-1 conf inactive
COc1cccc(N=Nc2c(N)[nH]n3c(=O)cc(-c4ccccc4)nc23)c1	none
Cc1ccc(C)c(CSc2nnc(-c3ccccn3)n2N)c1	tim10-1 inh 44 | tim10-1 conf inactive
Cn1cccc1CC(=O)NNC(=S)Nc1ccc(Cl)cc1Cl	none
CCOc1ccc(-n2cc(-c3ccccc3)c3c(N4CCOCC4)ncnc32)cc1	none
Cc1ccc(S(=O)(=O)N(C)CC(=O)N2CCN(Cc3ccccc3)CC2)cc1	tim10-1 inh 46.6 | tim10-1 conf inactive
C[C@H](CO)N1C[C@H](C)[C@H](CN(C)Cc2ccncc2)Oc2ccc(NC(=O)Nc3ccc(C(F)(F)F)cc3)cc2CC1=O	none
O=c1oc(-c2ccc([N+](=O)[O-])cc2)nc2ccccc12	none
C/C(=N\NC(=S)NC1CCCCC1)c1c(F)cccc1F	none
O=C(CCCN1C(=O)c2ccccc2C1=O)Nc1ccc(S(=O)(=O)N2CCCCC2)cc1	tim10-1 inh 41.4 | tim10-1 conf 32.5
Cc1c2c(c(C)n1C)C(C(=O)NC1CCCCC1)N(Cc1ccccc1)C2=O (stereo unspecified)	tim10-1 inh 45.1 | tim10-1 conf 39.0
COc1ccc(Cl)cc1S(=O)(=O)NC(C)C(=O)NCCCn1ccnc1 (stereo unspecified)	none
Cc1cc(=O)n2[nH]c(-c3ccccc3)cc2n1	none
Cc1nc(N2CCN(c3ccc(Cl)cc3)CC2)[nH]c(=O)c1C	none
CCOc1ccc(-n2cc(-c3ccccc3)c3c(=O)[nH]cnc32)cc1	tim10-1 inh 54.5 | tim10-1 conf 39.6
COC(=O)C1=C(C)N(C)C(=S)N(C)C1c1cccc(Br)c1 (stereo unspecified)	tim10-1 inh 41.5 | tim10-1 conf inactive
OC(CNCC1CCCO1)Cn1c2ccc(Cl)cc2c2cc(Cl)ccc21 (stereo unspecified)	tim10-1 inh 43.1 | tim10-1 conf inactive
COc1cc(/C=C(\C#N)c2nc3c(s2)CCCC3)ccc1O	tim10-1 inh 44 | tim10-1 conf inactive
Cn1c(SCC(=O)N2CCCCCC2)nc2c(c1=O)SCC2	none
CCOc1ccc(C(=O)C(C)OC(=O)c2cnc(C)cn2)cc1 (stereo unspecified)	none
O=C(c1ccc2nc(N3CCOCC3)sc2c1)N1CCC(Cc2ccccc2)CC1	tim10-1 inh 54 | tim10-1 conf 43
COc1ccc(N2CCN(c3nc4ccc(C)cn4c(=O)c3C=O)CC2)cc1	none
CCOc1ccccc1C(=O)Nc1cc(OC)ccc1OC	tim10-1 inh 43.1 | tim10-1 conf 37.2
CCOC(=O)C1CCN(C(=O)c2ccc3c(Cl)c4c(nc3c2)CCCC4)CC1	none
O=C1COc2ccc(C(=O)COC(=O)Cc3c(F)cccc3Cl)cc2N1	none (no result: Yeast superoxide)
Cc1cc(N2CCC(C(=O)NC3CCCCC3)CC2)nc(-c2ccccc2)n1	tim10-1 inh 45 | tim10-1 conf inactive
CCN(CC)S(=O)(=O)c1ccc(/C=C/C(=O)NC2CCCCC2)cc1	tim10-1 inh 44 | tim10-1 conf inactive
Cc1cccc(NC(=O)c2c(C)nc3ccccn23)c1	none

Compound activity as filed in PubChem.
